# SW480 rerep: induces DNA re-replication in SW480 colon adenocarcinoma cells; SW480 DNA re-replication, Hoechst DNA content imaging, 48 h; Potency, µM (doses to about 46.1 µM), inactives show top-dose re-replication activation, usual class: activators; 340,000 tested, 1.8% active; AID 624297; also: potency is read from the fitted curve at half-maximal effect; % of control where 0% means no effect; nearly all actives have a fitted effect of over 55% in size
#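 Cells (250 per well) received 23 nL compound or DMSO by pin tool and were kept 48 hr at 37 C, 5% CO2. Nuclei were then stained with Hoechst for 40 min and scanned for DNA content.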
# DT40 TDP1 CPT: growth inhibition of DT40 Tdp1-/-;hTDP1 cells with camptothecin (screen for TDP1 inhibitors). chicken DT40 Tdp1-/-;hTDP1 cells + 20 nM CPT, ATP luminescence, 48 h. Potency, µM (series often up to 46.2 µM), inactives show at the top dose activity change, negative = growth inhibition, most hits filed as inhibitors. 420,000 tested, 12% active. AID 686979; also: potency is read from the fitted curve at half-maximal effect; % is scaled to controls: 0 for no effect and ±100 for the full control effect; nearly all actives have a fitted effect of over 55% in size
#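 Chicken DT40 Tdp1-/- cells complemented with human TDP1, 400 cells/well, exposed to compounds plus 20 nM camptothecin for at least 48 h at 37 C; viability read as ATP content by CellTiter-Glo luminescence.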
# DT40 TDP1 no CPT: qHTS for Inhibitors of human tyrosyl-DNA phosphodiesterase 1 (TDP1): qHTS in cells in absence of CPT | Potency, µM (titrated, usually from 46.2 µM), without a hit: at the top dose activity change, negative = growth inhibition, most hits filed as inhibitors | DT40 Tdp1-/- hTDP1 cells, no CPT, ATP luminescence, 48 h | 420,000 tested, 15% active; also: potency is read from the fitted curve at half-maximal effect; % is scaled to controls: 0 for no effect and ±100 for the full control effect; nearly all actives have a fitted effect of over 55% in size
#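 Luminescent ATP content (CellTiter-Glo) served as the growth readout. Knockout chicken DT40 cells expressing human TDP1 were exposed to compounds without camptothecin for a minimum 48 hr at 37 °C.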
# BCR signal inh: blocks chronic active B-cell receptor signaling. ABC-DLBCL IkBa-CBG/CBR reporter, luminescence ratio, 4 h. Potency, µM (titrated, usually from 46.1 µM), for the others: at the top dose activity change, negative = inhibition, actives largely listed as inhibitors. 340,000 tested, 0.05% active; active = well fitted inhibition curve with a large enough effect in the signal ratio, with a control signal flat, not every such curve was filed as active; inconclusive = small, poorly fitted or top-dose-only effect, or effect the other way, or a change in a side signal; the % refers to the signal ratio;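 also: potency is read from the fitted curve at half-maximal effect; plate controls were basal doxycycline-induced cells for no effect and cells given 10 µM MG132 for full effect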
#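 Doxycycline induced both beetle luciferases in TMD8 lymphoma cells; IKK-driven degradation limits the IkappaBalpha-fused green signal, while red luminescence normalises for cell number and nonspecific effects. Compounds tested up to 46 uM, 4 hrs.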
# IL-1B inflam inh: inflammasome signaling inhibition, IL-1 beta readout; activity change, % at 57.5 µM; 360,000 tested, 4.7% active; THP-1 LPS/ATP IL-1B secretion, AlphaLISA, 16 h; active compounds read low; in the data active = activity change below about -50%; inconclusive = mostly about -30% to -49%; also: % is scaled to controls: 0 for no effect and ±100 for the full control effect
#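 THP-1 cells pretreated 1 hr with compounds (up to 57.5 uM final), then stimulated with LPS (250 ng/mL final) plus ATP (1.25 mM final); secreted IL-1B measured by AlphaLISA after 16 hr, decreased signal indicating inhibition.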
# MCF10A rerep: inducers of DNA re-replication in MCF 10A breast cells; AID 624296; MCF 10A DNA re-replication, Hoechst nuclear intensity, 48 h; 350,000 tested, 2.9% active; Potency, µM (top dose mostly 46.1 µM), without a hit: at the highest dose activity, positive = re-replication, hits mostly activators; also: potency is read from the fitted curve at half-maximal effect; % of control where 0% means no effect; nearly all actives have a fitted effect of over 50% in size
# An asterisk follows results filed as active; ? = inconclusive; nt = not tested or not shown; [ ] = remark or other dose. Hits are enriched below; roughly 19% of the tested compounds scored in any of these assays. Unless noted, calls follow the shape of the dose curve; as a rule, active = well fitted curve in the direction sought with a large enough effect; inconclusive = small, poorly fitted or top-dose-only effect, or another doubt; inactive = no such curve, though single readings can be large; an effect the other way counts as inactive or inconclusive.
SMILES,SW480 rerep,DT40 TDP1 CPT,DT40 TDP1 no CPT,BCR signal inh,IL-1B inflam inh,MCF10A rerep
CCCCCSc1nc2c(cnn2-c2ccccc2)c(=O)[nH]1,-13%[9.22 µM],?,?,-3%,49,-3%
COc1ncc2ncc(=O)n(C3CC3)c2n1,nt,-18%,?,nt,nt,nt
CCOC(=O)N1CCN(C(=O)c2cc(COc3cccc(C(F)(F)F)c3)on2)CC1,-1%,?,16µM*,?,-22,-2%
CCc1ccc(C(=O)N2CCC(c3nc(-c4ccc(S(=O)(=O)N5CCCC5)cc4)no3)CC2)cc1,nt,?,21µM*,nt,nt,nt
COc1ccc(N2CCN(C(=O)C3Cc4ccccc4N3C(C)=O)CC2)cc1 (configuration not stated),nt,?,-28%,nt,nt,nt
Cc1c(C(=O)N2CCN(Cc3ccccc3)CC2)oc2c1C(=O)CCC2,-6%,-11%,-18%,0%,-2,-3%
CC(C)c1cccc(C(C)C)c1NC(=O)OC1CCCCC1,nt,?,?,nt,2,nt
CCCCN(C=O)c1c(CC)nc2c(OCCC)cccn12,nt,-56%,?,nt,34,nt
COc1ccc(C(=O)C(=O)N2CCN(c3ccccc3F)CC2)cc1,nt,?,?,nt,-15,nt
Cn1c(CSCCOc2ccccc2)n[nH]c1=S,-6%,-18%,16µM*,5%,16,1%
CCCN(CCC)C(=O)CSc1nc2n[nH]c(C)c2c(=N)n1-c1ccc(OCC)cc1,-3%,?,?,?,-5,?
COCCNC(=O)C1(C)CCN(C(=O)c2ccc3sccc3c2)C1 (configuration not stated),nt,0%,0%,nt,3,nt
O=C(NCCO)c1nc(C(=O)c2ccccc2)c2ccccc2n1,-3%,23µM*,?,?,1,-3%
O=C(c1cccc(F)c1)N1CCC2(CC1)CN(c1ccccc1)C2,nt,7.3µM*,16µM*,nt,nt,nt
O=C(NNC(=O)C1C2CCCCC21)c1coc(=O)c(Br)c1 (configuration not stated),5%,4.1µM*,4.1µM*,-4%,10,0%
CC1=C(C(=O)OCCOc2ccccc2)C(c2coc3ccccc3c2=O)C2=C(CCCC2=O)N1 (configuration not stated),21%,-13%,?,-1%,18,?
COc1ccc(NC(=O)c2ccc(Cl)nc2)cc1S(=O)(=O)N1CCOCC1,2%,16µM*,23µM*,12%,36,2%
COc1ccc(-c2noc(N3CCC(C(=O)Nc4ccc(OC)cc4OC)CC3)n2)cc1,-9%,?,?,-9%,-14,6%
Nc1nc(-c2ccc(Oc3ccccc3)cc2)c(CC(=O)O)s1,-8%,0%,11%,0%,8,?
Cc1ccc(S(=O)(=O)N2CCOCC2)cc1NC(=O)Cn1nc(C)c([N+](=O)[O-])c1C,-31%,-6%,-3%,-1%,3,0%
CCOC(=O)c1c(NC(=O)c2ccoc2C)sc(C(=O)N(C)C)c1C,-3%,-28%,23µM*,?,-20,-2%
Cc1c(C=O)c2ccccn2c1C(=O)c1ccc(Cl)c([N+](=O)[O-])c1,?,?,16µM*,6%,-13,10%[9.22 µM]
Cn1nc(C(C)(C)C)cc1C(=O)N1CCCCC1c1cc(C(=O)NCc2cccnc2)no1 (configuration not stated),nt,23µM*,21µM*,nt,20,nt
CCOc1ccccc1OCCCn1c(-c2ccc(Cl)cc2)nc2ccccc2c1=O,nt,-13%,5%,nt,nt,nt
